Reference: PubChem BioAssay (Tox21)
Values without a mark were called inactive. Inconclusive results are not listed. Entries that show only a call come without a potency. Active and inactive are the calls of the source. Unless noted, the call rests on the fitted dose curve.

Experiments:
[1] = Nuclear factor erythroid 2-related factor 2/antioxidant responsive element (Nrf2/ARE) small molecule agonists: qHTS cell viability counter screen in human keratinocytes (AID 1919968; active means well fitted curve in the direction sought with a large enough effect in the repeat runs; an effect the other way counts as inactive or inconclusive; further: nearly all actives have a fitted effect of over 55% in size)
In short: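 In human HaCaT keratinocytes stably expressing an ARE-driven luciferase, compound exposure lasted 23 h at 37 C under 5% CO2. Viable cells are quantified with a protease-based fluorogenic reagent (CellTiter-Fluor) read 1 h after addition.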

[2] = Nuclear factor erythroid 2-related factor 2/antioxidant responsive element (Nrf2/ARE) small molecule agonists: luciferase reporter gene qHTS assay in human keratinocytes (AID 1919969); further: nearly all actives have a fitted effect of over 35% in size
[3] = target: Gonadotropin-releasing hormone receptor (Homo sapiens) (UniProt P30968); experiment: Human gonadotropin-releasing hormone receptor (GnRHR) small molecule agonists, calcium flux assay in GnRHR-HEK293 cells (AID 1920063); further: nearly all actives have a fitted effect of over 35% in size
In short: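 Intracellular calcium rise is the read-out: engineered human GnRHR HEK293 cells, dye-loaded, are exposed to DMSO-dissolved compounds and fluorescence at Ex/Em 480/540 is tracked for 3 min.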

[4] = target: KiSS-1 receptor (Homo sapiens) (UniProt Q969F8); experiment: Human kisspeptin (KISS1R) small molecule agonists, calcium flux assay in KISS1R-HEK293 cells (AID 1920064; active means well fitted curve in the direction sought with a large enough effect in the repeat runs; an effect the other way counts as inactive or inconclusive)
In short: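 Concentration-response testing used 15 concentrations in triplicate on human KISS1R-expressing HEK293 cells. Calcium-dependent fluorescence (Ex/Em 480/540) was followed kinetically for 3 min after compound transfer.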

[5] = G protein-coupled receptor (GPCR) small molecule agonists, calcium flux assay: HEK293 wild type cell line counter screen (AID 1920065)
In short: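 Fluorescence intensity signals activation. After overnight (18 h) culture and a 1 h calcium dye load at 37 C, compounds are added by pin tool and the plate read at 480/540 nm for 3 min in 1 s steps.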

[6] = p53 small molecule agonists, cell-based qHTS assay with human liver microsomes (AID 1963577);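 further: p53 response element beta-lactamase reporter cells with liver microsomes plus NADPH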
In short: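 Metabolically competent format: test substances, human liver microsomes and NADPH (both 0.5 mg/mL final) incubated with p53RE-bla cells 16 h at 37 C. Beta-lactamase reporter signal then quantified by fluorescence.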

[7] = p53 small molecule agonists, cell-based qHTS assay with human liver microsomes: qHTS cell viability counter screen (AID 1963579); further: nearly all actives have a fitted effect of over 45% in size
In short: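 Tox21 library compounds, delivered from DMSO stocks, were tested on p53RE-bla cells together with 0.5 mg/mL human liver microsomes and 0.5 mg/mL NADPH (final) over 16 h at 37 C; CellTiter-Glo luminescence served as the cytotoxicity measure.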

[8] = p53 small molecule agonists, cell-based qHTS assay with rat liver microsomes: qHTS cell viability counter screen (AID 1963580); further: nearly all actives have a fitted effect of over 45% in size
In short: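 Cytotoxicity counter screen: intracellular ATP read by CellTiter-Glo luminescence in the p53 reporter wells. HCT-116 p53RE-bla cells were treated for 16 h at 37 C alongside rat liver microsomes and NADPH, each 0.5 mg/mL final.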

[9] = p53 small molecule agonists, cell-based qHTS assay: qHTS cell viability counter screen (AID 1963581); further: nearly all actives have a fitted effect of over 45% in size
In short: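 Luminescence from CellTiter-Glo, reflecting ATP content, serves as the cytotoxicity measure; it is taken after the 2 h reporter substrate step in HCT-116 p53RE-bla cells dosed for 16 h at 37 C.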

[10] = p53 small molecule agonists, cell-based qHTS assay (AID 1963582; active means well fitted activation curve with a large enough effect in the signal ratio in the repeat runs, not every such curve was filed as active; the % refers to the signal ratio)
In short: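 After plating, p53RE-bla cells sat 5 h in the incubator; compounds or DMSO vehicle were pinned in; a 16 h incubation at 37 C followed; FRET substrate was added and, 2 h later at RT, fluorescence was measured.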

[11] = target: D(2) dopamine receptor (Homo sapiens) (UniProt P14416); experiment: Dopamine D2 receptor (DRD2) small molecule agonists, cell-based qHTS assay (AID 1963594); further: nearly all actives have a fitted effect of over 35% in size; further: potency means the concentration at half of the fitted maximal effect
In short: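 cAMP accumulation in DRD2-HEK293 cells measured by HTRF after 1 h detection; compounds added 10 min before NKH477 (200nM […]) forskolin-analogue stimulation, 30 min at room temperature, with Ro20-1724 present at 0.1 mM final.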

[12] = target: 5-hydroxytryptamine receptor 2A (Homo sapiens) (UniProt P28223); experiment: 5-hydroxytryptamine receptor 2A (HTR2A) small molecule agonists, cell-based qHTS assay (AID 1963587); further: nearly all actives have a fitted effect of over 30% in size
In short: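 Kinetic calcium-flux fluorescence (2 min, 1 sec intervals) after compound addition in agonist mode. HTR2A-CHO cells were cultured 18 h, then dye-loaded 1 h at 37 C.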

[13] = target: Muscarinic acetylcholine receptor M1 (Homo sapiens) (UniProt P11229); experiment: Cholinergic receptor muscarinic 1 (CHRM1) small molecule antagonists, cell-based qHTS assay (AID 1963588); further: nearly all actives have a fitted effect of over 40% in size; further: potency means the concentration at half of the fitted maximal effect
In short: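 Compounds were tested at 15 concentrations in three independent runs. Dye-loaded CHRM1-CHO cells were exposed 5 min at room temperature before stimulation by acetylcholine added at 50nM. Intracellular calcium was read kinetically on FDSS for 3 min.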

[14] = target: Muscarinic acetylcholine receptor M1 (Homo sapiens) (UniProt P11229); experiment: Cholinergic receptor muscarinic 1 (CHRM1) small molecule agonists, cell-based qHTS assay (AID 1963589); further: nearly all actives have a fitted effect of over 35% in size
In short: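 Fluorescent calcium dye reports M1 activation in stably transfected CHO cells. Compounds, 15 concentrations, added after 1 h dye loading at 37 C; kinetic reading at 1 sec intervals.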

[15] = cAMP Responsive Elements (CRE) small molecule agonists, cell-based qHTS assay (AID 1963590)
In short: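 Compound exposure lasted 3 h at 37 C/5% CO2 in CRE-bla HEK 293T cells grown in assay medium with 10% dialyzed FBS and 25 mM HEPES. Reporter signal came from LiveBLAzer B/G FRET substrate, 2 h, room temperature.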

[16] = target: Beta-2 adrenergic receptor (Homo sapiens) (UniProt P07550); experiment: Adrenergic beta2 receptor (ADRB2) small molecule antagonists, cell-based qHTS assay (AID 1963592); further: series mostly up to about 92 µM; nearly all actives have a fitted effect of over 50% in size
In short: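 Assay format: CHO-ADRB2 cells, 18-20hr seeding at 37C/5% CO2, then compound plus 1nM isoproterenol agonist mix for 0.5hr RT. Homogeneous time-resolved fluorescence cAMP detection after 1hr, expressed as 665/615 nm ratio.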

[17] = target: D(2) dopamine receptor (Homo sapiens) (UniProt P14416); experiment: Dopamine D2 receptor (DRD2) small molecule antagonists, cell-based qHTS assay (AID 1963595; active means well fitted inhibition curve with a large enough effect in the signal ratio in the repeat runs, with a control signal flat; the % refers to the signal ratio; further: potency means the concentration at half of the fitted maximal effect)
In short: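 Readout: HTRF cAMP, cAMP-d2 competing with cellular cAMP for anti-cAMP cryptate, read after 1 h. Cells: DRD2-HEK293. Conditions: 0.1 mM Ro20-1724, 12 nM quinpirole, 200 nM NKH477, 30 min RT.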

[18] = target: 5-hydroxytryptamine receptor 2A (Homo sapiens) (UniProt P28223); experiment: 5-hydroxytryptamine receptor 2A (HTR2A) small molecule antagonists, cell-based qHTS assay (AID 1963586); further: nearly all actives have a fitted effect of over 45% in size
In short: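 CHO cells stably expressing human HTR2A were plated for 18 h at 37 C, then loaded with calcium dye for 1 h. Compounds were preincubated 5 min at room temperature before DOI (4 nM solution) was added. Kinetic fluorescence was read for 3 min.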

[19] = cAMP Responsive Elements (CRE) small molecule antagonists, cell-based qHTS assay (AID 1963591; active means well fitted inhibition curve with a large enough effect in the signal ratio in the repeat runs, not every such curve was filed as active; the % refers to the signal ratio)
In short: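 Stimulation used NKH477 at a final 0.25 uM for 3 h in compound-treated CRE-bla HEK293T cells, seeded 18 h beforehand. Reporter activity was measured with LiveBLAzer B/G FRET substrate after 2 h at room temperature.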

[20] = p53 small molecule agonists, cell-based qHTS assay with rat liver microsomes (AID 1963578)
In short: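 Each plate received p53RE-bla cells, then compound, then rat liver microsomes and NADPH (both 0.5 mg/mL final). Plates were held 16 h at 37 C, and beta-lactamase activity was detected with LiveBLAzer over 2 h.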

Beta-2 adrenergic receptor (Homo sapiens), sequence (P07550 whole entry, looked up): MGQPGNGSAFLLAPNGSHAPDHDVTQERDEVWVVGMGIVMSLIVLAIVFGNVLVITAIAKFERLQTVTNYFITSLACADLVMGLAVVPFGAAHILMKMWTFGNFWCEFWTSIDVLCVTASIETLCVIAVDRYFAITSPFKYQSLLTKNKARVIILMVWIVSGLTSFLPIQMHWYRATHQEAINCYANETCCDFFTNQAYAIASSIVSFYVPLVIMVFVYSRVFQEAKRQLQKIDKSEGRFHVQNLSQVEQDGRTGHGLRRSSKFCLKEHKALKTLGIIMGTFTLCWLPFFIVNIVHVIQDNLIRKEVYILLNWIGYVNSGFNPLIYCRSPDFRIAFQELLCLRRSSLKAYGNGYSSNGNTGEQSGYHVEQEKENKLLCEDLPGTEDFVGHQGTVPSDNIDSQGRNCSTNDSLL
D(2) dopamine receptor (Homo sapiens), sequence (P14416 whole entry, looked up): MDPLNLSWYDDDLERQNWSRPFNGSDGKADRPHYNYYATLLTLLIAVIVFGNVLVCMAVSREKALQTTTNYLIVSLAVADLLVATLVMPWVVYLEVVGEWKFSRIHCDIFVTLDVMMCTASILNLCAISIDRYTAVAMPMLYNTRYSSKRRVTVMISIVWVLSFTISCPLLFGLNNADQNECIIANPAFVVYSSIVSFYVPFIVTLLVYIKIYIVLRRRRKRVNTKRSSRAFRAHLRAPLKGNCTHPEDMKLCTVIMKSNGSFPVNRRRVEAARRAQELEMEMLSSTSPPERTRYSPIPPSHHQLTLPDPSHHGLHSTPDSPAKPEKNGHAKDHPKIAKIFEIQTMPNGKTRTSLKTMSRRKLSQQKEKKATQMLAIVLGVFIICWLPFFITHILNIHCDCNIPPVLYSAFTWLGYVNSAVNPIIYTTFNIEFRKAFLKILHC
Muscarinic acetylcholine receptor M1 (Homo sapiens), sequence (P11229 whole entry, looked up): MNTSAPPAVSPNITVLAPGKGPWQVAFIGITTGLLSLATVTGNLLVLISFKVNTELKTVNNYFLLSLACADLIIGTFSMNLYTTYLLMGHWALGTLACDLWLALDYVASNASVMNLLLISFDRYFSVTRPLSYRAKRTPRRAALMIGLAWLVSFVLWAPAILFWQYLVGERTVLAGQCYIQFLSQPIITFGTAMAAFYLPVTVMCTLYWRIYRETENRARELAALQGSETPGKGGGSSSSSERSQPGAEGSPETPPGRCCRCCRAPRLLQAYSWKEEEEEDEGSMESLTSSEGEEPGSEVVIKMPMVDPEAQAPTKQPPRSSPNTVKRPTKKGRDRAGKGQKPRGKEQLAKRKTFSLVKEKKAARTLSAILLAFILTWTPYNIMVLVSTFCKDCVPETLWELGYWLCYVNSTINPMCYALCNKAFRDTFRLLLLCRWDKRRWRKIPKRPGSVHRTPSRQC
Gonadotropin-releasing hormone receptor (Homo sapiens), sequence (P30968 whole entry, looked up): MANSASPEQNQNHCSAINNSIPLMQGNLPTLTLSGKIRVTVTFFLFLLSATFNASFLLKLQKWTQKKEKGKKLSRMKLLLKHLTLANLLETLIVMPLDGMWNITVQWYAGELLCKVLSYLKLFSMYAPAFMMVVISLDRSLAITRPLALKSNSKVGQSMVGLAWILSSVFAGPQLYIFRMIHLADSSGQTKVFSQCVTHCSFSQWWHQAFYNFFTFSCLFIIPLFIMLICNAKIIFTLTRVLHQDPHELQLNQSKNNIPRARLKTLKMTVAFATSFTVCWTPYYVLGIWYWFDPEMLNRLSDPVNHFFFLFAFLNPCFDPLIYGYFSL
KiSS-1 receptor (Homo sapiens), sequence (Q969F8 whole entry, looked up): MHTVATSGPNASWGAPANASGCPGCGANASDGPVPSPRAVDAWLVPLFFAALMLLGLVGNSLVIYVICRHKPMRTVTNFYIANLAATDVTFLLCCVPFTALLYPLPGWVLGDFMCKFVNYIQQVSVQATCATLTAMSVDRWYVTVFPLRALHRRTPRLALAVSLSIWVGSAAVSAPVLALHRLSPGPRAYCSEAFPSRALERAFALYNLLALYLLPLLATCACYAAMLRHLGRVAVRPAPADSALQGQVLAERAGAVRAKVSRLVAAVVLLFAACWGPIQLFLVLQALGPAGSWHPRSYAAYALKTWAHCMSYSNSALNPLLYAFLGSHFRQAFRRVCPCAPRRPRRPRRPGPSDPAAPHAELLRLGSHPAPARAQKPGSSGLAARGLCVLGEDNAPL
5-hydroxytryptamine receptor 2A (Homo sapiens), sequence (P28223 whole entry, looked up): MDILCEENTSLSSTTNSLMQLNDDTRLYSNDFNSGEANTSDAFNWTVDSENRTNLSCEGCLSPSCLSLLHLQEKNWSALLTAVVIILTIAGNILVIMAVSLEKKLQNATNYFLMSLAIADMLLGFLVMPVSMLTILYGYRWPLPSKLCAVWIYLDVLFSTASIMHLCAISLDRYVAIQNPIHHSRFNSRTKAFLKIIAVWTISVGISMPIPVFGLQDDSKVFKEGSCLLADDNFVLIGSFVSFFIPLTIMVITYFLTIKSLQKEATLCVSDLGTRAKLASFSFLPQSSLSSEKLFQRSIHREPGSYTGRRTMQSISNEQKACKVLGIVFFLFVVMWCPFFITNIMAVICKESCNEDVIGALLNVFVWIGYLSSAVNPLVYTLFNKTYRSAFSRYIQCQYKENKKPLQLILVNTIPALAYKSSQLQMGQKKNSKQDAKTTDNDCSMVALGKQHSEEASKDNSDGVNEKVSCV

Row | Structure (SMILES) | Potency [1] | Potency [2] | Potency [3] | outcome [4] | outcome [5] | Potency [6] | Potency [7] | Potency [8] | Potency [9] | Potency [10] | Potency [11] | Potency [12] | Potency [13] | Potency [14] | Potency [15] | Potency [16] | Potency [17] | Potency [18] | Potency [19] | Potency [20]
1 | CN1C[C@H](C(=O)N[C@]2(C)O[C@@]3(O)[C@@H]4CCCN4C(=O)[C@H](Cc4ccccc4)N3C2=O)C[C@@H]2c3cccc4[nH]cc(c34)C[C@H]21 | inactive | inactive | inactive | inactive | inactive | inactive | inactive | inactive | inactive | inactive | 22 nM (active) | – | – | – | – | – | – | – | – | –
2 | COc1ccc(-c2cc(=O)c3c(O)cc(O[C@@H]4O[C@H](CO[C@@H]5O[C@@H](C)[C@H](O)[C@@H](O)[C@H]5O)[C@@H](O)[C@H](O)[C@H]4O)cc3o2)cc1O | inactive | inactive | inactive | inactive | inactive | inactive | inactive | inactive | inactive | inactive | inactive | inactive | inactive | inactive | inactive | inactive | inactive | – | – | –
3 | CC1=C2[C@@H]([C@H](C)CC[C@H]2/C=C(\C)C(=O)O)[C@H](O)C1 | inactive | inactive | inactive | inactive | inactive | inactive | inactive | inactive | inactive | inactive | inactive | inactive | 2.6 nM (active) | – | – | inactive | – | inactive | inactive | –
4 | Cc1cc(=O)oc2cc(O)cc(O)c12 | inactive | inactive | inactive | inactive | inactive | inactive | inactive | inactive | inactive | inactive | – | inactive | inactive | inactive | – | inactive | inactive | inactive | – | –
5 | CC(CCc1ccc(O)cc1)NCCc1ccc(O)c(O)c1 (centres undefined) | inactive | inactive | inactive | inactive | inactive | inactive | – | – | – | – | 77.9 nM (active) | – | – | – | – | inactive | 10600 nM (active) | – | – | inactive
6 | Cc1cc(C)c(O)c(C(C)(C)C)c1 | inactive | inactive | inactive | inactive | inactive | inactive | inactive | inactive | inactive | inactive | – | – | – | inactive | – | inactive | inactive | – | inactive | –
7 | CC1CCCO1 (centres undefined) | inactive | inactive | inactive | inactive | inactive | inactive | inactive | inactive | inactive | inactive | inactive | – | inactive | inactive | inactive | inactive | inactive | inactive | inactive | –
8 | CCOC(=O)c1cnc2c(cnn2CC)c1NN=C(C)C | inactive | inactive | inactive | inactive | inactive | inactive | inactive | inactive | inactive | inactive | inactive | inactive | inactive | inactive | inactive | inactive | inactive | – | – | –
